Y pestis TopoI: Yersinia pestis topoisomerase I inhibitors, primary screen, biochemical, cleavage product accumulation, plate reader, single point | Y. pestis Topo-I cleavage product accumulation | activity, % at 10 µM | actives 0.064% (n = 360,000); in the data active = activity above about 50%, passing the limit was not always enough
PfHsp40 rescue: rescue of yeast from PfHsp40 toxicity, primary screen, S. cerevisiae, ATP luminescence | S. cerevisiae expressing PfHsp40, growth rescue | growth rescue, % at 12.5 µM | actives 0.68% (n = 340,000) | AID 504582, 2011; in the data active = growth rescue above about 28%, passing the limit was not always enough;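 also: yeast W303a lacking pdr1 and pdr3 grown in galactose medium; growth measured after three days at 30 °C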
SSB-PriA inh: inhibitors of Klebsiella pneumoniae PriA binding to SSB C-terminal tail, primary screen, biochemical, AlphaScreen | AlphaScreen SSBct-PriA binding, biotinylated peptide | inhibition, % at 33 µM | actives 0.6% (n = 430,000) | AID 1272365, 2023; in the data active = inhibition mostly above about 37%, no sharp cut-off; inactive = mostly below about 20%
PrP UTR inh: inhibition of PrP 5' UTR reporter expression; inhibition, % (test concentration not listed); cell-based PrP 5' UTR mRNA reporter, plate reader; actives 0.35% (n = 340,000); AID 488862, 2010; in the data active = inhibition above about 52%
PrPC TRFRET: inhibitors of human cell surface prion protein PrPC, primary screen, cell-based, TR-FRET. inhibition, % at 13.8 µM. TR-FRET read-out. actives 0.43% (n = 370,000). AID 720596, 2013. Major prion protein (Homo sapiens), P04156; in the data active = inhibition above about 24%
BJeLR viability: MLPCN primary cell-based screen for lethality selective to Ras in HRASV12 cells | BJeLR (HRASV12) viability, CellTiter-Glo ATP luminescence, 48 h | inhibition, % (no concentration beside the values) | actives 0.17% (n = 300,000) | AID 1554, 2009; in the data active = inhibition above about 50%
Numbers stand for hits. In the library only some 1.7% were active in any assay of this set; here they are far more common.

`CCOC(=O)c1ccc(N2C(=O)CC(N3CCN(Cc4ccccc4)CC3)C2=O)cc1` (stereo not drawn) gave Y pestis TopoI inactive, PfHsp40 rescue inactive, SSB-PriA inh inactive, PrP UTR inh inactive, PrPC TRFRET inactive and BJeLR viability inactive.
`CC(C)CN1C(=O)CCc2cc(NS(=O)(=O)Cc3ccc(Cl)cc3)ccc21` gave SSB-PriA inh inactive.
Screening CCCCOc1ccc(C(=O)NC[C@](C)(O)COC)cc1 returned SSB-PriA inh inactive.
COCCN1CCCc2ccc(NS(=O)(=O)Cc3cccc(C)c3)cc21 was read as SSB-PriA inh 40.0.
For O=C1c2ccccc2C(=O)c2c(O)c(O)cc(O)c21 the results were Y pestis TopoI inactive, PfHsp40 rescue 179.4, SSB-PriA inh inactive, PrP UTR inh inactive and PrPC TRFRET inactive.
For COCCN1CCCc2ccc(NC(=O)c3cccc(Br)c3)cc21 the results were SSB-PriA inh 56.0.
For Clc1nc(-c2ccccn2)nc2scc(-c3ccccc3)c12 the results were Y pestis TopoI inactive, PfHsp40 rescue 399.6, SSB-PriA inh inactive, PrP UTR inh inactive, PrPC TRFRET inactive and BJeLR viability inactive.
C(=NNC1=Nc2cccc3cccc1c23)c1ccccn1 was read as SSB-PriA inh inactive.
`COc1ccc(OC)c2sc(N(CCN3CCOCC3)C(=O)c3ccc4c(c3)CCCC4)nc12` gave SSB-PriA inh 41.
For O=C(N/N=C/C(Cl)=C/c1ccc([N+](=O)[O-])cc1)C(=O)Nc1ccc(C(=O)O)cc1 the results were Y pestis TopoI inactive, PfHsp40 rescue 85, SSB-PriA inh inactive, PrP UTR inh inactive, PrPC TRFRET inactive and BJeLR viability inactive.
`CCN(CC)c1ccc2nc3ccc(N)cc3[n+](-c3ccccc3)c2c1` gave Y pestis TopoI 534.2, PfHsp40 rescue inactive, SSB-PriA inh 53.6, PrP UTR inh inactive and PrPC TRFRET inactive.
COc1ccc(CSc2cccc3cccnc23)cc1[N+](=O)[O-] was read as Y pestis TopoI inactive, PfHsp40 rescue inactive, SSB-PriA inh 45.1, PrP UTR inh inactive, PrPC TRFRET inactive and BJeLR viability inactive.
Screening COC(C(=O)NNS(=O)(=O)c1ccccc1[N+](=O)[O-])c1ccccc1 (stereo not drawn) returned Y pestis TopoI inactive, PfHsp40 rescue inactive, SSB-PriA inh inactive, PrP UTR inh inactive, PrPC TRFRET inactive and BJeLR viability inactive.
COc1ccc(C(=O)CNc2cccc(F)c2)cc1 was read as Y pestis TopoI inactive, PfHsp40 rescue inactive, SSB-PriA inh inactive, PrP UTR inh inactive, PrPC TRFRET inactive and BJeLR viability inactive.
Screening O=C(COc1ccc(-c2cc(-c3ccccc3)c3cc(Cl)ccc3n2)cc1)NNC(=S)Nc1ccccc1 returned SSB-PriA inh inactive.
C=CCC[C@@H](Cc1ccc(F)cc1)C(=O)OC[C@@H](Cc1c[nH]c2ccccc12)NC(=O)[C@@H](CC=C)CC(=O)NCCO was read as Y pestis TopoI inactive, PfHsp40 rescue 40, SSB-PriA inh inactive, PrP UTR inh inactive and PrPC TRFRET inactive.
`O=[N+]([O-])c1cccc2c([N+](=O)[O-])cccc12` gave Y pestis TopoI inactive, PfHsp40 rescue inactive, SSB-PriA inh inactive, PrP UTR inh inactive and PrPC TRFRET inactive.
For O=C1/C(=C/c2cccc(F)c2)Oc2c1ccc1c2CN(Cc2ccccn2)CO1 the results were SSB-PriA inh 97.
`COc1ccc(N2C(=O)CC(N(C)CCc3ccc(OC)c(OC)c3)C2=O)cc1` (stereo not drawn) gave Y pestis TopoI inactive, PfHsp40 rescue inactive, SSB-PriA inh inactive, PrP UTR inh inactive, PrPC TRFRET inactive and BJeLR viability inactive.
For COc1ccc(N/C(C)=C/C(=S)Nc2ccccc2)cc1 the results were Y pestis TopoI inactive, PfHsp40 rescue inactive, SSB-PriA inh 43, PrP UTR inh inactive, PrPC TRFRET inactive and BJeLR viability inactive.
For COCCN1CCCc2ccc(NS(=O)(=O)c3ccc(OCC(C)C)cc3)cc21 the results were SSB-PriA inh 39.0.
Cc1cc(C)cc(NC(=O)CN(C)S(=O)(=O)c2cnc[nH]2)c1 was read as Y pestis TopoI inactive, PfHsp40 rescue inactive, SSB-PriA inh inactive, PrP UTR inh inactive, PrPC TRFRET inactive and BJeLR viability inactive.
Screening COc1ccc(C(=O)c2ccc(Cl)cc2)cc1 returned Y pestis TopoI inactive, PfHsp40 rescue inactive, SSB-PriA inh inactive, PrP UTR inh inactive, PrPC TRFRET inactive and BJeLR viability inactive.
Screening Cn1cccc1C=NNC(=O)C1COc2ccc(C(C)(C)C)cc2O1 (stereo not drawn) returned SSB-PriA inh 39.
`Cc1ccc(-n2ncc3c(=O)[nH]c(-n4nc(C)cc4NC(=O)COc4ccccc4F)nc32)cc1` gave SSB-PriA inh inactive.
Screening COC(=O)CSc1nc2cc3c(cc2cc1C)OCCO3 returned Y pestis TopoI inactive, PfHsp40 rescue 163, SSB-PriA inh inactive, PrP UTR inh inactive, PrPC TRFRET inactive and BJeLR viability inactive.
For COC(=O)c1ccc(-c2c(-c3ccccc3)ncc3cc(F)ccc23)cc1 the results were Y pestis TopoI inactive, PfHsp40 rescue inactive, SSB-PriA inh inactive, PrP UTR inh inactive and PrPC TRFRET inactive.
`COCCCNc1oc(-c2ccccc2F)nc1C#N` gave Y pestis TopoI inactive, PfHsp40 rescue 34, SSB-PriA inh inactive, PrP UTR inh inactive, PrPC TRFRET inactive and BJeLR viability inactive.
For COc1ccc(CCNC(=O)N2CCC(c3nnc(-c4ccco4)s3)CC2)cc1 the results were SSB-PriA inh inactive.
For CCCCCCCNC(=O)C1(CC2CC(c3cccc(Br)c3)=NO2)CCN(C(=O)OC(C)(C)C)CC1 (stereo not drawn) the results were Y pestis TopoI inactive, PfHsp40 rescue inactive, SSB-PriA inh inactive, PrP UTR inh inactive, PrPC TRFRET inactive and BJeLR viability inactive.
Screening CCCc1nnc(-c2cc3ccccc3[nH]2)o1 returned SSB-PriA inh inactive.
For O=C(CSc1nc2c(cnn2CCO)c(=O)[nH]1)N1CCCCCC1 the results were SSB-PriA inh inactive.
For NC1C=CS(=O)(=O)C1 (stereo not drawn) the results were SSB-PriA inh inactive.
Screening COc1ccccc1NC(=S)NN=C(C)c1ccccn1 returned Y pestis TopoI inactive, PfHsp40 rescue 180, SSB-PriA inh inactive, PrP UTR inh inactive and PrPC TRFRET inactive.
For O=C(c1ccccc1Cl)N1CCN(c2ccc(-c3ccccn3)nn2)CC1 the results were SSB-PriA inh 147.0.
Screening O=C1/C(=C/c2cccc([N+](=O)[O-])c2)CC/C1=C\c1cccc([N+](=O)[O-])c1 returned SSB-PriA inh inactive.
Screening Cn1cccc1-c1nc2ccc(NC(=O)c3ccccc3)cc2[nH]1 returned Y pestis TopoI inactive, PfHsp40 rescue inactive, SSB-PriA inh inactive, PrP UTR inh inactive, PrPC TRFRET inactive and BJeLR viability inactive.
Screening CCOc1cn(C)c(C(=O)NCCc2ccc(F)cc2)cc1=O returned SSB-PriA inh inactive.
